Reference: PubChem BioAssay (Tox21)
Results filed as inconclusive are left out. The source made the active and inactive calls. Unless noted, calls follow the shape of the dose curve; as a rule, active = well fitted curve in the direction sought with a large enough effect in the repeat runs; inconclusive = weak or mixed curves; inactive = no such curve, though single readings can be large; an effect the other way counts as inactive or inconclusive.

What was measured:
[1] = qHTS assay to identify small molecule antagonists of the estrogen related receptor (ERR) signaling pathway from Tox21 library - cell viability counter screen (AID 1224834); also: nearly all actives have a fitted effect of over 30% in size
Summary of the method: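 Seeded ERR cells were rested 6 h at 37 C/5% CO2 before compounds, positive and negative controls or DMSO were added. Incubation continued for 17.5 h, and viability was then quantified by CellTiter-Fluor fluorescence.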

[2] = target: Luciferin 4-monooxygenase (Photinus pyralis) (UniProt P08659); test: qHTS assay to identify small molecule inhibitors of firefly luciferase (AID 1224835); also: nearly all actives have a fitted effect of over 25% in size; also: potency is read from the fitted curve at half-maximal effect
Summary of the method: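 Quantitative HTS format; KM concentrations of both substrates. Purified P. pyralis FLuc activity quantified from luminescence images.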

[3] = qHTS assay to identify small molecule agonists of the constitutive androstane receptor (CAR) signaling pathway - cell viability counter screen (AID 1224836); also: nearly all actives have a fitted effect of over 45% in size
Summary of the method: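 HepG2 cells stably carrying hCAR and a CYP2B6-2.2kb reporter were plated 4 h, then given compounds at 15 concentrations plus PK11195 (final 0.75 uM). After 23 h at 37 C, viability was read by CellTiter-Fluor fluorescence.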

[4] = qHTS assay to identify small molecule antagonists of the constitutive androstane receptor (CAR) signaling pathway - cell viability counter screen (AID 1224837); also: nearly all actives have a fitted effect of over 45% in size
Summary of the method: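 To flag cytotoxic false antagonists, HepG2 hCAR/CYP2B6-2.2kb cells were treated 23 hr with 15-concentration compound series and 50 nM CITCO at 37 C/5% CO2; CellTiter-Fluor fluorescence was the measured end point.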

[5] = target: Nuclear receptor subfamily 1 group I member 3 (Homo sapiens) (UniProt Q14994); test: qHTS assay to identify small molecule agonists of the constitutive androstane receptor (CAR) signaling pathway (AID 1224839);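 also: HepG2 cells stably carrying human CAR and a CYP2B6 luciferase reporter; nearly all actives have a fitted effect of over 15% in size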
Summary of the method: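 HepG2 cells stably expressing hCAR and a CYP2B6-2.2kb luciferase reporter were treated with compounds at 15 concentrations plus 0.75 uM PK11195 (final) for 24 h at 37 C; luminescence was read after ONE-Glo addition.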

[6] = qHTS assay to identify small molecule antagonists of the estrogen related receptor signaling pathway with the pleiotropic PPARgamma coactivator (PGC) from Tox21 10K library - cell viability counter screen (AID 1224840; active = well fitted cell-killing curve with a large enough effect in the repeat runs, not every such curve was filed as active; also: nearly all actives have a fitted effect of over 40% in size)
Summary of the method: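 Seeded PGC/ERR cells (2,000/well, 6 h, 37 C/5% CO2) get compound by pin tool; 17.5 h incubation at 37 C; CellTiter-Fluor added, 30 min, fluorescence measured.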

[7] = qHTS assay to identify small molecule antagonists of the estrogen related receptor signaling pathway with the pleiotropic PPARgamma coactivator (PGC) from Tox21 10K library (AID 1224841; call rule not given here; also: actives are mostly falling curves and most rising ones were filed inactive; nearly all actives have a fitted effect of over 50% in size)
Summary of the method: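 Test chemicals dissolved in DMSO were applied to pre-incubated (6 h) PGC/ERR cells at 2,000 cells/well for an 18 h, 37 C treatment; reporter luminescence was then read using One-Glo.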

[8] = qHTS assay to identify small molecule agonists of the estrogen related receptor signaling pathway with the pleiotropic PPARgamma coactivator (PGC) from Tox21 10K library (AID 1224842); also: nearly all actives have a fitted effect of over 15% in size
Summary of the method: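 PGC/ERR reporter cells (NTP line) were seeded 2,000 per well, rested 6 h at 37 C/5% CO2, then pin-dosed with compounds in DMSO for 18 h at 37 C; luciferase read by One-Glo luminescence after 30 min at room temperature.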

[9] = target: Thyrotropin receptor (Homo sapiens) (UniProt P16473); test: qHTS assay to identify small molecule agonists of the thyroid stimulating hormone receptor (TSHR) signaling pathway (AID 1224843; calls by dose curve; also: nearly all actives have a fitted effect of over 45% in size)
Summary of the method: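 Using 15 concentrations per compound in triplicate, cAMP production was monitored in TSHR-HEK293 cells after 30 min compound incubation at RT; HTRF reagents followed, with fluorescence intensity recorded after 1 h.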

[10] = qHTS assay to identify small molecule agonists of the hypoxia (HIF-1) signaling pathway - cell viability counter screen (AID 1224844; calls by dose curve; also: nearly all actives have a fitted effect of over 50% in size)
Summary of the method: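 HRE-bla ME-180; 0.5% dFBS; cpd 17 h, 37C, 5% CO2; CellTiter-Glo lum., 30 min RT, post-FRET read, same wells.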

[11] = qHTS assay to identify small molecule agonists of H2AX (AID 1224845; active = well fitted activation curve with a large enough effect in the signal ratio in the repeat runs, not every such curve was filed as active; the % refers to the signal ratio)
Summary of the method: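 Wild-type CHO-K1 cells plated overnight, then exposed 3 hr at 37C to compounds at 15 concentrations (0.76% DMSO). Lysed, then HTRF anti-pH2AX(S139)-cryptate/anti-H2AX-d2 detection after 24 hr at room temperature; emissions 665 and 620 nm.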

[12] = qHTS assay to identify small molecule agonists of the hypoxia (HIF-1) signaling pathway (AID 1224846; active = well fitted activation curve with a large enough effect in the signal ratio in the repeat runs, not every such curve was filed as active; the % refers to the signal ratio)
Summary of the method: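 Reporter induction in HRE-bla ME-180 cells is taken as agonism: cells sit 5 hrs after plating, receive compounds or DMSO only, incubate 17 hrs at 37C under 5% CO2, and are loaded with CCF4-AM for beta-lactamase FRET measurement.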

[13] = qHTS assay to identify small molecule agonists of H2AX - cell viability counter screen (AID 1224847; calls by dose curve; also: top concentration of the series differs between compounds; nearly all actives have a fitted effect of over 30% in size)
Summary of the method: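 Wild-type CHO-K1 cells (10% FBS medium) were plated overnight at 37C, exposed to compounds at 15 concentrations for 3 hr at 37C (0.76% DMSO final), and viability was read as CellTiter-Glo luminescence after 30 min at room temperature.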

[14] = qHTS assay to identify small molecule antagonists of the estrogen related receptor (ERR) signaling pathway from Tox21 library (AID 1224848); also: nearly all actives have a fitted effect of over 50% in size
Summary of the method: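 Tox21 10K compounds in DMSO tested for ERR pathway antagonism in NTP's ERR cell line; 18 h, 37 C exposure; ONE-Glo luminescence.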

[15] = qHTS assay to identify small molecule agonists of the estrogen related receptor (ERR) signaling pathway from Tox21 library (AID 1224849; calls by dose curve; also: nearly all actives have a fitted effect of over 15% in size); settings: ERR reporter cell line, ONE-Glo luciferase, 18 h; at 92.4 µM (top of the series) unless noted
Summary of the method: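 Tox21 compounds tested for ERR agonism in an NTP reporter cell line: 18 h treatment at 37 C, then ONE-Glo luminescence.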

[16] = qHTS RealTime-Glo MT Cell Viability Assay in HepG2 cells - 24 hour (AID 1224867); also: nearly all actives have a fitted effect of over 50% in size
Summary of the method: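 HepG2 suspension premixed with RealTime-Glo reagents is plated at 600 cells per well and left 5 h at 37 C/5% CO2. Compounds in DMSO then go in, and bioluminescence reflecting viable cell number is recorded over 40 h.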

[17] = qHTS RealTime-Glo MT Cell Viability Assay in HEK293 cells - 32 hour (AID 1224868)
Summary of the method: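 Reads taken at 0, 8, 16, 24, 32 and 40 h from the same wells. HEK293 cells (600/well) carried RealTime-Glo reagents from seeding, with compound added after a 5 h settle at 37 C.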

[18] = A CellTox Green Cytotoxicity Assay to monitor cytotoxicity in HEK293 cells - 0 hour (AID 1224869); also: nearly all actives have a fitted effect of over 50% in size
Summary of the method: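 Tox21 screen in HEK293: membrane-impermeant cyanine dye fluoresces on binding dead-cell DNA; compound pinned 5 h post-seeding, plates held at 37 C, signal read repeatedly through 40 h.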

[19] = target: Nuclear receptor subfamily 1 group I member 3 (Homo sapiens) (UniProt Q14994); test: qHTS assay to identify small molecule antagonists of the constitutive androstane receptor (CAR) signaling pathway (AID 1224838); also: nearly all actives have a fitted effect of over 40% in size
Summary of the method: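 Human hepatoma HepG2 cells expressing hCAR and a CYP2B6 promoter (2.2 kb) luciferase construct; compound titration (15 points) with 50 nM CITCO final, 24 h at 37 C/5% CO2; luminescence via ONE-Glo after 30 min at room temperature.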
% is scaled to controls: 0 for no effect and ±100 for the full control effect.

Luciferin 4-monooxygenase (Photinus pyralis), sequence (P08659 whole entry, looked up): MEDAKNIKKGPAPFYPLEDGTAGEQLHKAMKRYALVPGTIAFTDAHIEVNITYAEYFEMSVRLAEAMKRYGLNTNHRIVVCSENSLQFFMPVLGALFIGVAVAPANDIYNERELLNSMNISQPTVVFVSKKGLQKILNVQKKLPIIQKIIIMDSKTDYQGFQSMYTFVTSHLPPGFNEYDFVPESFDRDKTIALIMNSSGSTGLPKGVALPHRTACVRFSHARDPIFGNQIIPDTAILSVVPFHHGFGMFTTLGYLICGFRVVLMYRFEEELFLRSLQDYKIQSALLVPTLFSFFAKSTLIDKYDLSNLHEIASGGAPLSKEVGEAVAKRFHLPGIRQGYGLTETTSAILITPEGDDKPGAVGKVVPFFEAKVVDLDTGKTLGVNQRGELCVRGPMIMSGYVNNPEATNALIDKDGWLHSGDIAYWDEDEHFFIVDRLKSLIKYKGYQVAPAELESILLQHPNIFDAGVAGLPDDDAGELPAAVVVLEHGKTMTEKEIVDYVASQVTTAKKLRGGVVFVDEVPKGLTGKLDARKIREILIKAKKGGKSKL
Nuclear receptor subfamily 1 group I member 3 (Homo sapiens), sequence (Q14994 whole entry, looked up): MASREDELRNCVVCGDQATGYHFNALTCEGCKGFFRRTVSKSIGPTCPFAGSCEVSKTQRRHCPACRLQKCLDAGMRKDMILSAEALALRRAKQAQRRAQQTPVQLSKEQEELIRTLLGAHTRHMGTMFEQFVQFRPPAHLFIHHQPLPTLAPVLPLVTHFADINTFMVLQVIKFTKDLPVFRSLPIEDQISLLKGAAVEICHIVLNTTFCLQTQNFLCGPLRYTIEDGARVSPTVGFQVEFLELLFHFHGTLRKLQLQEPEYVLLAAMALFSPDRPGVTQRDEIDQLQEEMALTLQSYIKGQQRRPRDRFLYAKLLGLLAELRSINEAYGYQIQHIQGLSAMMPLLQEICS
Thyrotropin receptor (Homo sapiens), sequence (P16473 whole entry, looked up): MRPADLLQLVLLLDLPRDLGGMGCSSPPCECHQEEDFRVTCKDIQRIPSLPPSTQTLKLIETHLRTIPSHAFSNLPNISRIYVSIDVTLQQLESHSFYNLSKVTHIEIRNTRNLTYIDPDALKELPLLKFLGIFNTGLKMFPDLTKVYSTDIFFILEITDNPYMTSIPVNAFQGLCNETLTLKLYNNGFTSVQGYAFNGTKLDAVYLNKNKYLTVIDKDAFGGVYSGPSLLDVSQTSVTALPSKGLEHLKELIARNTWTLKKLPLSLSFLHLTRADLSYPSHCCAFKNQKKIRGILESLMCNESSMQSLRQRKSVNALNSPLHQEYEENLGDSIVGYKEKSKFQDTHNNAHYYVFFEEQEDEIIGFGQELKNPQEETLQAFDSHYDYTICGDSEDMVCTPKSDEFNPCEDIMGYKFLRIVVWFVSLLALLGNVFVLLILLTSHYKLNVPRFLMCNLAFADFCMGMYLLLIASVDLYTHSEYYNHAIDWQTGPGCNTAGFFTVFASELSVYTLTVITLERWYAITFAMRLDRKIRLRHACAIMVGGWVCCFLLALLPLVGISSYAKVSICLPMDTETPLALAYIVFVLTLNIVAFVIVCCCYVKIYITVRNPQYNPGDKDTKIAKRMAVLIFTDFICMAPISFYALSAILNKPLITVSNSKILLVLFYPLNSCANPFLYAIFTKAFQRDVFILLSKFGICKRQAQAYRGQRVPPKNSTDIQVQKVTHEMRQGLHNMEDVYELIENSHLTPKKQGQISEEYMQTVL

CCCC/C=C\CCCCCCCCCC=O
inactive: Potency [1] | Potency [2] | Potency [3] | Potency [4] | Potency [5] | outcome [6] | Potency [7] | outcome [8] | Potency [9] | outcome [10] | outcome [11] | outcome [12] | Potency [13] | Potency [14] | activity change, positive = activation [15] 2.29% | outcome [16] | Potency [17] | outcome [18]

CC(C)N(c1ccccc1)C(C)C
inactive: Potency [1] | Potency [2] | Potency [3] | Potency [4] | outcome [19] | Potency [5] | outcome [6] | Potency [9] | outcome [10] | outcome [11] | Potency [13] | outcome [16] | Potency [17] | outcome [18]

COc1ccc2nc(SCc3ncc(C)c(OC)c3C)[nH]c2c1
inactive: Potency [1] | Potency [3] | Potency [4] | outcome [19] | outcome [6] | Potency [7] | outcome [8] | Potency [9] | outcome [10] | outcome [11] | outcome [12] | Potency [13] | Potency [14] | activity change, positive = activation [15] -13.6% [at 42.5 µM] | outcome [16] | outcome [18]
active: Potency [2] 13.8 µM

C=C(C)C1CCC(C)(O)CC1 (configuration not stated)
inactive: Potency [1] | Potency [2] | Potency [3] | Potency [4] | outcome [19] | Potency [5] | outcome [6] | Potency [9] | outcome [10] | outcome [11] | outcome [12] | Potency [13] | outcome [16] | Potency [17] | outcome [18]

CC1(C)S[C@@H]2[C@H](N=CN3CCCCCC3)C(=O)N2[C@H]1C(=O)O
inactive: Potency [1] | Potency [2] | Potency [3] | Potency [4] | outcome [19] | Potency [5] | outcome [6] | Potency [9] | outcome [10] | outcome [11] | outcome [12] | Potency [13] | outcome [16] | Potency [17] | outcome [18]

Cc1cc(C(C)(C)C)c(O)c(C)c1CC1=NCCN1
inactive: Potency [1] | Potency [2] | Potency [3] | Potency [4] | outcome [19] | Potency [5] | outcome [6] | Potency [9] | outcome [10] | outcome [11] | Potency [13] | outcome [16] | Potency [17] | outcome [18]

O=C1CCCC(=O)O1
inactive: Potency [1] | Potency [2] | Potency [3] | Potency [4] | outcome [19] | Potency [5] | Potency [9] | outcome [10] | outcome [11] | outcome [12] | Potency [13] | outcome [16] | Potency [17] | outcome [18]

CCCCCCCCCC(C)=O
inactive: Potency [1] | Potency [2] | Potency [3] | Potency [4] | outcome [19] | Potency [5] | outcome [6] | Potency [9] | outcome [10] | outcome [11] | outcome [12] | Potency [13] | outcome [16] | Potency [17] | outcome [18]
